Among the data in PubChem BioAssay (EPA / NIEHS) are outcome and AC50 values, retold here.

Holding throughout (conditions): mRNA level, 48 h; actives raise or lower the signal
Read-out in assay [1]: CYP4A11 (gene 1579)
Briefly: LTEA_HepaRG_CYP4A11: Life Technologies and Expression Analysis (LTEA) Assay for CYP4A11 using HepaRG (AID 2283486). The method in brief: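 Readout is CYP4A11 mRNA induction or suppression (qRT-PCR, ACTB/GAPDH/POLR2A normalization) in human HepaRG cells after 48 h chemical treatment, concentrations to 100 uM in 0.5% DMSO, fitted bidirectionally against vehicle.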

Read-out in assay [2]: Cytochrome P450 3A4 (Homo sapiens) (UniProt P08684)
As to the kind of experiment: LTEA_HepaRG_CYP3A4: Life Technologies and Expression Analysis (LTEA) Assay for CYP3A4 using HepaRG (AID 2283487). The method in brief: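 Differentiated HepaRG cells, plated 48 h, then dosed 48 h in serum-free induction medium with 0.5% DMSO, 8 half-log concentrations up to 100 uM, duplicate. CYP3A4 mRNA by qRT-PCR, normalized to ACTB/GAPDH/POLR2A; bidirectional fit versus DMSO.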

Read-out in assay [3]: DNA damage-inducible transcript 3 (DDIT3), DDIT3 (gene 1649)
As to the kind of experiment: LTEA_HepaRG_DDIT3: Life Technologies and Expression Analysis (LTEA) Assay for DNA damage-inducible transcript 3 (DDIT3) using HepaRG (AID 2283488). The method in brief: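 Changes in DDIT3 transcript, in either direction relative to 0.5% DMSO vehicle, were quantified by TaqMan qRT-PCR after 48 h chemical exposure of HepaRG cells at 8 concentrations, maximum 100 uM.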

Read-out in assay [4]: Pro-epidermal growth factor (Homo sapiens) (UniProt P01133)
As to the kind of experiment: LTEA_HepaRG_EGF: Life Technologies and Expression Analysis (LTEA) Assay for Epidermal growth factor (EGF) using HepaRG (AID 2283489). An outline of the steps:
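EGF expression changes in human HepaRG cells are scored by bidirectional fitting relative to 0.5% DMSO controls. Chemicals are tested at eight half-log concentrations up to 100 uM for 48 h in serum-free induction medium.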

Read-out in assay [5]: Early growth response protein 1 (EGR1) transcription factor, EGR1 (gene 1958)
Briefly: LTEA_HepaRG_EGR1: Life Technologies and Expression Analysis (LTEA) Assay for Early growth response protein 1 (EGR1) transcription factor using HepaRG (AID 2283490). The method in brief: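 Differentiated HepaRG cells in serum-free induction medium exposed 48 hours, duplicate, to 8 half-log concentrations up to 100 uM in 0.5% DMSO. EGR1 mRNA measured by TaqMan qRT-PCR, normalized to ACTB, GAPDH, POLR2A; bidirectional fit versus DMSO.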

Read-out in assay [6]: Ezrin (EZR), EZR (gene 7430)
As to the kind of experiment: LTEA_HepaRG_EZR: Life Technologies and Expression Analysis (LTEA) Assay for Ezrin (EZR) using HepaRG (AID 2283491). The method in brief:
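EZR transcript levels came from Fluidigm qRT-PCR and were normalized to three housekeeping genes after 48 h chemical exposure of HepaRG cells. Dosing used an 8-point half-log series with a 100 uM top concentration in 0.5% DMSO, tested in duplicate; both directions were fitted versus vehicle.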

Read-out in assay [7]: Cytochrome P450 3A7 (Homo sapiens) (UniProt P24462)
As to the kind of experiment: LTEA_HepaRG_CYP3A7: Life Technologies and Expression Analysis (LTEA) Assay for CYP3A7 using HepaRG (AID 2283492). An outline of the steps:
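Cells were thawed, plated, cultured 48 h, then treated for a further 48 h with chemicals (eight-point half-log series from 100 uM, 0.5% DMSO). RNA was isolated and CYP3A7 expression quantified by qRT-PCR normalised to ACTB, GAPDH and POLR2A.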

Read-out in assay [8]: CYP3A5 (gene 1577)
Briefly: LTEA_HepaRG_CYP3A5: Life Technologies and Expression Analysis (LTEA) Assay for CYP3A5 using HepaRG (AID 2283493). The method in brief:
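mRNA induction or loss of CYP3A5 assessed in HepaRG after 48 h dosing, 100 uM top concentration, duplicate wells; TaqMan qRT-PCR with ACTB, GAPDH, POLR2A normalization; 0.5% DMSO as negative control.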

Read-out in assay [9]: Fatty Acid-Binding Protein 1 (FABP1), FABP1 (gene 2168)
Briefly: LTEA_HepaRG_FABP1: Life Technologies and Expression Analysis (LTEA) Assay for Fatty Acid-Binding Protein 1 (FABP1) using HepaRG (AID 2283494). An outline of the steps:
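Differentiated human HepaRG cells exposed 48 h in serum-free induction medium to eight half-log concentrations up to 100 uM (0.5% DMSO), duplicate. FABP1 mRNA by qRT-PCR, normalised to ACTB, GAPDH, POLR2A; bidirectional fitting against DMSO.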

Read-out in assay [10]: Cytochrome P450 4A22 (Homo sapiens) (UniProt Q5TCH4)
As to the kind of experiment: LTEA_HepaRG_CYP4A22: Life Technologies and Expression Analysis (LTEA) Assay for Cytochrome P450 4A22 (CYP4A22) using HepaRG (AID 2283495). The method in brief: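 Cryopreserved HepaRG cells, plated and cultured 48 h, then switched to serum-free induction medium and treated 48 h (duplicates, up to 100 uM, half-log steps, 0.5% DMSO). Expression change of CYP4A22 was fitted bidirectionally against vehicle.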

The AC50 is the concentration at which the activity in the assay is half-maximal.

Active and inactive are the calls of the source. Rule for the calls: active = hit-call score of the fitted dose curve at least 0.9, where 1 is the maximum; inactive = score below 0.9.

Chain of Cytochrome P450 3A7 (Homo sapiens) (P24462 whole entry, looked up): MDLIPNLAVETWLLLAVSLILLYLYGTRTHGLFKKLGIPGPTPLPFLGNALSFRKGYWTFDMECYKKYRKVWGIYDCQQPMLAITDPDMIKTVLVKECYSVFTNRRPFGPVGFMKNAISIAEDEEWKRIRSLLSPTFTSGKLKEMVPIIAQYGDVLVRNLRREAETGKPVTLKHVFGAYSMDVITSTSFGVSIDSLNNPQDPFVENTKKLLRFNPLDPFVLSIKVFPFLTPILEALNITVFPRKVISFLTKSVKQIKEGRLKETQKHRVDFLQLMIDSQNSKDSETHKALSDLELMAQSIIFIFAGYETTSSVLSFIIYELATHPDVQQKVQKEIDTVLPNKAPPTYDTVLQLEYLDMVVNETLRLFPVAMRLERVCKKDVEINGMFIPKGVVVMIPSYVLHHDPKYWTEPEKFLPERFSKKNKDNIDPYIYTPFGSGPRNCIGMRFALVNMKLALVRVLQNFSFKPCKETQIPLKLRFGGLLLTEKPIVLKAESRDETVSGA
Chain of Cytochrome P450 3A4 (Homo sapiens) (P08684 whole entry, looked up): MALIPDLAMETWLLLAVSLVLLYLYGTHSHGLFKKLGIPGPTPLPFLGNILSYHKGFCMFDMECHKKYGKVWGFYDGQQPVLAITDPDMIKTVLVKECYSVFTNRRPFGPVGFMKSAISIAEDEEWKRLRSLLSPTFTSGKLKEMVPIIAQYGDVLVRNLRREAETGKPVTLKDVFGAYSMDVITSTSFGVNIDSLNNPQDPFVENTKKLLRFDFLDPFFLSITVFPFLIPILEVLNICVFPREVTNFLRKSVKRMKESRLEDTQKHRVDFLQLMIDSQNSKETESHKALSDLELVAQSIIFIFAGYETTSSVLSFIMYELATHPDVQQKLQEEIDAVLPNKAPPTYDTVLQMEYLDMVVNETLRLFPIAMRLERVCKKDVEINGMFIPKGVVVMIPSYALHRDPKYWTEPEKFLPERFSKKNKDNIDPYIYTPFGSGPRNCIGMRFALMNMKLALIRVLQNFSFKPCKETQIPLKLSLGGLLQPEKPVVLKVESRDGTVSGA

With `O=C(O)c1ccc2c(c1)nc(C(=O)NC1CCN(C3CC3)CC1)n2Cc1cc(-c2ccc(Cl)s2)on1`, the result in assay [1], in [2], in assay [3], in assay [4], in assay [5] and in assay [6] was inactive. The compound was called inactive in [7], in assay [8], in [9] and in assay [10].

In the case of `CC[C@H](C)C(=O)O[C@H]1C[C@H](O)C=C2C=C[C@H](C)[C@H](CC[C@@H](O)C[C@@H](O)CC(=O)O)[C@H]21`, the compound was classed as inactive in assay [1], in [2], in assay [3], in assay [4], in [5] and in assay [6]. The call in assay [7], in assay [8] and in assay [10] was inactive. For the same compound, the AC50 in assay [9] is 3.68 µM (active).

For the compound `CC(C)C(=O)Nc1ccc([N+](=O)[O-])c(C(F)(F)F)c1`, the AC50 is 50.4 µM (active) in [1]; 87.5 µM (active) in [3]; 50 µM (active) in assay [4]; 81.9 µM (active) in assay [5]; 37.9 µM (active) in [9]; 41.7 µM (active) in assay [10]. Besides, the compound was called inactive in assay [6] and in assay [8].

Take `CC(C)CC(C)O` (configuration not stated): the compound was classed as inactive in assay [1], in assay [2], in assay [4], in assay [5], in assay [6] and in assay [7]. Also, the result in assay [8], in assay [9] and in [10] was inactive.

With `Cn1c(=O)c2[nH]cnc2n(C)c1=O`, the result in [1], in assay [2], in [4], in [5], in assay [6] and in assay [7] was inactive. Moreover, the compound was classed as inactive in assay [8] and in assay [10].

For the compound `C=CCc1cc(S(=O)(=O)c2ccc(O)c(CC=C)c2)ccc1O`, the AC50 is 94.4 µM (active) in assay [1]; 80.4 µM (active) in [2]; 76.8 µM (active) in assay [7]; 9.92 µM (active) in assay [8]; 86.8 µM (active) in [9]; 82.6 µM (active) in [10]. In addition, the result in assay [4], in assay [5] and in assay [6] was inactive.

Consider `Cc1nccn1-c1ccc(Sc2cccc(C3(C(N)=O)CCOCC3)c2)cc1`, for which the concentration at half-maximal activity (AC50) in assay [1] was 4.94 µM (active); in assay [2] it was 13.4 µM (active); in assay [4], 32.8 µM (active); in assay [5] it was 21.9 µM (active); in [7], 10.4 µM (active); in assay [8], 19.5 µM (active). In addition, the AC50 in assay [9] was 11.6 µM (active); in assay [10] it was 6.16 µM (active). The compound was called inactive in assay [6].

Consider `Cn1cc[nH]c1=S`, for which the compound was called inactive in assay [1], in [4], in assay [5], in assay [6], in [9] and in [10].

As to `CCCCOC(=O)c1ccccc1`, the compound was classed as inactive in assay [1], in assay [2], in assay [4], in assay [5], in assay [6] and in [7]. The result in assay [8] and in [10] was inactive. In addition, the AC50 in [9] was 12.1 µM (active).

As to `OCCOCCOCCO`, the compound was classed as inactive in assay [1], in [2], in [4], in assay [5], in [6] and in assay [7]. Moreover, the result in [8], in assay [9] and in assay [10] was inactive.

With `CC(C)c1nnc2ccc(-c3ocnc3-c3cc(F)ccc3F)cn12`, the AC50 in assay [1] is 33.6 µM (active); in assay [2] it was 1.42 µM (active); in assay [5], 12.3 µM (active); in assay [6] it was 2.38 µM (active); in [7], 81.6 µM (active); in assay [9], 52.6 µM (active). For the same compound, in assay [10], the concentration at half-maximal activity (AC50) was 31.8 µM (active). Moreover, the result in assay [4] and in [8] was inactive.

As to `O=C1CN(N=Cc2ccc([N+](=O)[O-])o2)C(=O)N1`, the figures for the AC50 in assay [1], in [9] and in assay [10] were 45.7 µM (active), 41.9 µM (active) and 44.3 µM (active), respectively. Moreover, the outcome in [4], in assay [5], in assay [6], in [7] and in assay [8] was inactive.

Take `COc1cc2c(c(OC)c1OC)-c1ccc(OC)c(=O)cc1[C@@H](NC(C)=O)CC2`: the AC50 was 0.0804 µM (active) in assay [1], 0.0995 µM (active) in [8], 0.106 µM (active) in assay [9] and 0.108 µM (active) in assay [10]. Moreover, the compound was called inactive in assay [4], in assay [5] and in assay [6].

Take `Nc1ccn([C@@H]2O[C@H](CO)[C@@H](O)[C@@H]2O)c(=O)n1`: the result in assay [1], in assay [2], in assay [4], in assay [5], in assay [6] and in assay [7] was inactive. Besides, the compound was called inactive in assay [8], in assay [9] and in [10].

In the case of `Cc1ncc([C@@H](CCCCCCc2ccc3c(n2)NCCC3)CC(=O)O)cn1`, the AC50 in assay [1] was 15.7 µM (active); in assay [2], 31 µM (active). The result in assay [4], in [5], in assay [6], in assay [7], in assay [8] and in [9] was inactive. Besides, the compound was classed as inactive in [10].

`CCCCCCCC1CCC(=O)O1` (configuration not stated): the compound was classed as inactive in assay [3], in assay [4], in [5], in assay [6] and in assay [9].

Consider `CCCCCCCCCCCCCCCCOS(=O)(=O)O`, for which the outcome in assay [1], in [2], in [4], in [5], in assay [6] and in assay [7] was inactive. In addition, the compound was classed as inactive in assay [8], in assay [9] and in assay [10].

`O=c1[nH]cnc2c1ncn2[C@H]1CC[C@@H](CO)O1`: the compound was classed as inactive in assay [1], in assay [2], in [4], in assay [5], in assay [6] and in assay [7]. Moreover, the compound was called inactive in assay [8], in assay [9] and in assay [10].
